Results reported in ChEMBL document CHEMBL1157539, “Thousands of chemical starting points for antimalarial lead identification” (Nature, 2010).

Each compound was assayed on Plasmodium falciparum (assay: GSK_TCMDC: Inhibition of Plasmodium falciparum 3D7 in whole red blood cells, using parasite LDH activity as an index of growth. Test compounds present at 2uM).
Format: functional

Question: Which Inhibition does the source give for `Cc1ccccc1NC(=O)C1CSCN1C(=O)OCc1ccccc1` (centres undefined) here?
Answer: The Inhibition was 91%.

Question: How did the Inhibition turn out when `Cn1cncc1-c1ccc2ncnc(Nc3ccc4c(cnn4Cc4ccccc4)c3)c2c1` was run?
Answer: The Inhibition was 100%.

Question: For `CCC(Cc1ccccc1)c1cc(O)c(Cc2ccc(-c3ccccc3)cc2)c(=O)o1` (centres undefined), which Inhibition is on record?
Answer: Its Inhibition is 89%.

Question: With `Cl.O=C(NCCCCN1CCC(O)(c2ccc3c(c2)OCO3)CC1)c1ccc(NC(=O)c2ccc(Cl)cc2)cc1` as the compound, how does the Inhibition read?
Answer: The Inhibition was 86%.

Each compound was assayed on Plasmodium falciparum (assay: GSK_TCMDC: Inhibition of Plasmodium falciparum Dd2 in whole red blood cells, using parasite LDH activity as an index of growth. Test compounds present at 2uM).
Format: functional

Question: With `COc1ccc(-c2ccc(NC(=O)c3cccc(Cl)c3)c(F)c2)cc1CN1CCCN(C)CC1.O=C(O)C(F)(F)F` as the compound, how does the Inhibition read?
Answer: The Inhibition was 42%.

Question: With `Br.CC(CCON1C(N)=NC(N)=NC1(C)C)c1ccc(Cl)c(Cl)c1` (centres undefined) as the compound, how does the Inhibition read?
Answer: Its Inhibition is 97%.

Question: How did the Inhibition turn out when `O=C1Nc2cccc3c2C1(CCCCCN1CCC(c2c[nH]c4ccncc24)CC1)CCC3` (centres undefined) was run?
Answer: Its Inhibition is 3%.

Question: How did the Inhibition turn out when `COc1cc(C(F)(F)F)c2cc(CNCCCNc3nc4ccccc4[nH]3)[nH]c2c1` was run?
Answer: The Inhibition was 0%.

Question: `CN1CCC(N2CCN(c3ccc4c(=O)nc(CCc5cccc(F)c5F)n(CC(=O)N(C)Cc5ccc(-c6ccc(C(F)(F)F)cc6)cc5)c4n3)CC2)CC1.O=C(O)C(O)C(O)C(=O)O` was tested. Which Inhibition did it give?
Answer: The Inhibition was 99%.

Question: For `Oc1ccc(CCNCc2ccc(OCc3ccccc3)c(OCc3ccccc3)c2)cc1`, which Inhibition is on record?
Answer: Its Inhibition is 9%.

Question: Which Inhibition does the source give for `CC[C@H](C)CNC(=O)c1cncc(-c2ccc(CNCCOc3ccccc3)cc2)c1.O=C(O)C(F)(F)F` here?
Answer: The Inhibition was 0%.

Question: With `COc1cc(NC(=O)c2cccc([N+](=O)[O-])c2)cc(S(=O)(=O)c2ccc(Cl)cc2)c1` as the compound, how does the Inhibition read?
Answer: The Inhibition was 23%.

Question: For `O=C(N[C@@H](Cc1ccccc1)[C@H](O)CNCCC(F)(F)F)c1cccc(OCC2CC2)c1`, which Inhibition is on record?
Answer: Its Inhibition is 95%.

Question: With `CCN1CCC(NCc2ccc(-c3ccc(Cl)s3)cc2)CC1` as the compound, how does the Inhibition read?
Answer: The Inhibition was 23%.

Question: Which Inhibition does the source give for `O=C(Nc1cccc(CN2CCCN(Cc3ccc(O)cc3)CC2)c1)c1ccc2ccccc2c1.O=C(O)C(F)(F)F` here?
Answer: Its Inhibition is 78%.

Question: With `Br.Oc1ccc(CCNCCCCCCNCCc2ccc(Br)cc2)cc1O` as the compound, how does the Inhibition read?
Answer: The Inhibition was 5%.

Question: How did the Inhibition turn out when `CC(=O)Nc1ccc2[nH]cc(C3CCN(CC4CCN(C(=O)/C=C/c5ccc(Cl)c(Cl)c5)CC4)CC3)c2n1` was run?
Answer: The Inhibition was 99%.

Question: Which Inhibition does the source give for `Cc1ccc(Nc2nc(C)cc(N3CCN(c4ccccc4)CC3)n2)cc1` here?
Answer: Its Inhibition is 72%.

Question: Which Inhibition does the source give for `NS(=O)(=O)c1cccc(Nc2nccc(-c3c(-c4cccc(NC(=O)c5c(F)cccc5F)c4)nn4ccccc34)n2)c1` here?
Answer: The Inhibition was 97%.

Question: Which Inhibition does the source give for `Br.CCCOc1ccc(CCCON2C(N)=NC(N)=NC2(C)C)cc1` here?
Answer: The Inhibition was 94%.

Question: `Cc1nn(-c2cccc(Cl)c2)c2c1C(C(=O)c1ccc3c(c1)OCO3)CC(=O)N2` (centres undefined) was tested. Which Inhibition did it give?
Answer: The Inhibition was 95%.

Question: How did the Inhibition turn out when `CC(C)c1ccc(NC(=O)NCCCC2CCCN(CCCCCNC(=O)/C=C/c3ccc(Cl)c(Cl)c3)C2)cc1` (centres undefined) was run?
Answer: Its Inhibition is 42%.

Question: With `CCN1CCC(N(Cc2ccc(-c3ccc(C(F)(F)F)cc3)cc2)C(=O)Cn2c(CCc3cccc(F)c3F)cc(=O)c3cn(C)nc32)CC1.O=C(O)C(O)C(O)C(=O)O` as the compound, how does the Inhibition read?
Answer: The Inhibition was 87%.

Question: `COc1cc(Cc2cnc(N)nc2N)c2c(c1OC)OC(C)C=C2` (centres undefined) was tested. Which Inhibition did it give?
Answer: Its Inhibition is 1%.

Question: With `CCCC(CNCc1ccc(Cl)c(C(F)(F)F)c1)CNc1nc2cnccc2[nH]1.Cl` (centres undefined) as the compound, how does the Inhibition read?
Answer: The Inhibition was 8%.

Question: `CC(C)c1cc(C(=O)N[C@@H](Cc2ccccc2)[C@H](O)CNC2CCCCC2)cc(N2CCCC2=O)c1` was tested. Which Inhibition did it give?
Answer: Its Inhibition is 98%.

Question: Which Inhibition does the source give for `CC1CCC(C(C)C)C(OC(=O)CSc2nnc3c(n2)[nH]c2ccccc23)C1` (centres undefined) here?
Answer: Its Inhibition is 74%.

Question: Which Inhibition does the source give for `Cc1cc(C)cc(OCC(O)CN(Cc2cc(Cl)cc(Cl)c2)C(=O)Nc2ccc([N+](=O)[O-])cc2)c1` (centres undefined) here?
Answer: Its Inhibition is 38%.

Question: For `COc1ccc(C2CCN(C#N)C2)cc1OC1CCCC1` (centres undefined), which Inhibition is on record?
Answer: Its Inhibition is 97%.

Question: For `COc1ccc(-n2cc(CNCCCn3ccnc3)c(-c3cccc(F)c3)n2)cc1`, which Inhibition is on record?
Answer: The Inhibition was 17%.

Question: `COc1cccc2cc(C(=O)N[C@@H](CC(C)C)C(=O)Nc3cc(F)ccc3Br)oc12` was tested. Which Inhibition did it give?
Answer: The Inhibition was 45%.

Question: How did the Inhibition turn out when `COc1cc2nc(NCCCN3CCCCC3)nc(NCc3ccccc3)c2cc1OC` was run?
Answer: Its Inhibition is 3%.

Question: `CC1(C)[C@H]2CC[C@@H](CNc3nc(NCC(=O)Nc4ccc5ccccc5c4)nc(N4CCC(N5CCCC5)CC4)n3)[C@@H]1C2` was tested. Which Inhibition did it give?
Answer: Its Inhibition is 20%.

Question: How did the Inhibition turn out when `Cc1cc(=NN=Cc2ccccn2)c2cc(F)ccc2[nH]1` was run?
Answer: Its Inhibition is 96%.

Question: `O=C(NCc1ccccc1)NC(CCCN1CCC(Oc2cccc(Cl)c2)CC1)c1ccc(Cl)c(Cl)c1` (centres undefined) was tested. Which Inhibition did it give?
Answer: The Inhibition was 57%.

Question: `O=C(O)C(F)(F)F.OCC1CCN(Cc2ccc(-c3ccc(-c4nc5cc(C(F)(F)F)ccc5[nH]4)s3)cc2)CC1` was tested. Which Inhibition did it give?
Answer: Its Inhibition is 90%.

Question: How did the Inhibition turn out when `Br.Cc1cc(Br)c(OCCCON2C(=N)N=C(N)NC2(C)C)c(Br)c1` was run?
Answer: The Inhibition was 97%.

Question: For `CC(C)CNCc1cccc(-c2cccc(CN(CCCN3CCN(C)CC3)C(=O)NC3CCCCC3)c2)c1.O=C(O)C(F)(F)F`, which Inhibition is on record?
Answer: Its Inhibition is 84%.

Question: With `O=[N+]([O-])c1ccc2ncnc(Nc3ccc(F)c(Cl)c3)c2c1` as the compound, how does the Inhibition read?
Answer: The Inhibition was 65%.

Question: For `Cc1cccc2nc(-c3cccc(-c4ccc(CN5CCC(C(N)=O)CC5)cc4)c3)[nH]c12.O=C(O)C(F)(F)F`, which Inhibition is on record?
Answer: The Inhibition was 9%.

Question: How did the Inhibition turn out when `Cc1ccccc1NC(=O)C1CSCN1C(=O)OCc1ccccc1` (centres undefined) was run?
Answer: Its Inhibition is 0%.

Question: For `Cn1cncc1-c1ccc2ncnc(Nc3ccc4c(cnn4Cc4ccccc4)c3)c2c1`, which Inhibition is on record?
Answer: The Inhibition was 99%.

Question: With `CCC(Cc1ccccc1)c1cc(O)c(Cc2ccc(-c3ccccc3)cc2)c(=O)o1` (centres undefined) as the compound, how does the Inhibition read?
Answer: The Inhibition was 0%.

Question: Which Inhibition does the source give for `Cl.O=C(NCCCCN1CCC(O)(c2ccc3c(c2)OCO3)CC1)c1ccc(NC(=O)c2ccc(Cl)cc2)cc1` here?
Answer: Its Inhibition is 6%.
